Screens deposited in PubChem BioAssay by National Center for Advancing Translational Sciences (NCATS).
Pf growth 48h = inhibits P. falciparum growth in the first generation, 48 h; P. falciparum luciferase growth in erythrocytes, 48 h; Potency, µM (top dose mostly 28.7 µM), actives largely listed as inhibitors; 5.9% of 310,000 active
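Luciferase-expressing P. falciparum in infected erythrocytes (2% hematocrit, 0.1% parasitemia final) in RPMI 1640/0.5% Albumax were exposed to compound for 48 hours at 37 C, 5% CO2; growth read as luminescence.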
Pf growth 96h = P. falciparum growth inhibition at 96 hour, primary screen for plastid delayed-death inhibitors. P. falciparum luciferase reporter growth, 96 h. Potency, µM (doses to about 28.7 µM), actives largely listed as inhibitors. 6.9% of 320,000 active. AID 504834
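Delayed-death screen, second-generation endpoint: infected erythrocytes, 2% hematocrit, 0.05% parasitemia final; 96 hours at 37 C, 5% CO2; luciferase detection reagent; luminescence decrease equals reduced growth.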
Sm TGR inh = blocks Schistosoma mansoni thioredoxin glutathione reductase. purified TGR, DTNB reduction, TNB absorbance 405 nm. Potency, µM (titrated, usually from 114 µM), hits mostly inhibitors. 3% of 360,000 active. AID 485364; also: nearly all actives have a fitted effect of over 60% in size
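TGR 20 nM + NADPH 100 uM (dispensed conc.), cpd preinc 15 min RT; start with NADPH (500 uM addition) then DTNB (15 mM addition). Kinetic TNB absorbance, 405 nm filter. Four-parameter Hill fit across titration.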
AMA1-RON2 inh = disrupts binding of P. falciparum AMA1 to RON2; 0.2% of 360,000 active; Potency, µM (top dose mostly 58.2 µM), hits mostly inhibitors; AID 720542; AlphaScreen AMA1-biotinylated RON2 peptide binding; also: nearly all actives have a fitted effect of over 45% in size
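AMA1 (3D7) with his tag at 25 nM final met compounds first, then biotinylated RON2 peptide at 25 nM; detection used donor plus acceptor beads, 10 µg/mL apiece, read by AlphaScreen after 30 min at room temperature.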
NS1 function inh = blocks influenza NS1 protein function; 0.4% of 270,000 active; Potency, µM (series often up to 46.1 µM); calls by dose curve; also: actives are rising curves; nearly all actives have a fitted effect of over 50% in size
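Compounds were scored for reversing the slow growth caused by influenza A NS1 in S. cerevisiae, measured by optical density at 600 nm. Assay medium contained 2% galactose at pH 6.0; NS1-free yeast of the same strain were the positive control.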
A number is an active result; [ ] = another dose, or the depositor's remark. The list is not random: actives were taken first. Their share in the collection is about 11%. Unless noted, calls follow the shape of the dose curve; as a rule, active = well fitted curve in the direction sought with a large enough effect; inconclusive = small, poorly fitted or top-dose-only effect, or another doubt; inactive = no such curve, though single readings can be large; an effect the other way counts as inactive or inconclusive.

How did COc1ccc(NC2CCCN(C(=O)c3ccc4[nH]c(C)c(C)c4c3)C2)cc1 (stereo unspecified) do in these assays?
Pf growth 48h: inconclusive; Pf growth 96h: 13µM; Sm TGR inh: inactive; AMA1-RON2 inh: inactive; NS1 function inh: inactive

How did CC[C@@]12C(=O)N(c3cccc(Br)c3)C(=O)N1[C@H](c1cccc(C)c1)[C@@H]1C(=O)N(Cc3ccccc3)C(=O)[C@@H]12 do in these assays?
Pf growth 48h: 4.1µM; Pf growth 96h: 5.2µM; Sm TGR inh: inactive; AMA1-RON2 inh: inactive

What do the screens show for `COc1ccc(C(C)(C)C)cc1NC(=O)Cn1cnnn1`?
Pf growth 48h: inconclusive; Pf growth 96h: inactive; Sm TGR inh: inactive; AMA1-RON2 inh: inactive; NS1 function inh: inactive

Results for O=C(CCn1cnnn1)Nc1ccccc1 ?
Pf growth 48h: inactive; Pf growth 96h: inactive; Sm TGR inh: inactive; AMA1-RON2 inh: inactive

Results for Cc1nc(SCC(=O)NC2CCCC2)c2oc3ccccc3c2n1 ?
AMA1-RON2 inh: inactive

Results for c1ccc(N2N=C(c3cccs3)CC2c2ccco2)cc1 (stereo unspecified) ?
Pf growth 48h: inactive; Pf growth 96h: inconclusive; Sm TGR inh: inactive; AMA1-RON2 inh: inactive; NS1 function inh: inactive

How did CC[N+]1(CC)CC2=Cc3c(ccc4ccccc34)C(C)C2C1 (stereo unspecified) do in these assays?
Pf growth 48h: 2.33µM; Pf growth 96h: 1.47µM; Sm TGR inh: inactive; AMA1-RON2 inh: inactive; NS1 function inh: inactive

How did COc1cccc2c(=O)c(C/C=C(/C)Cl)c(C)[nH]c12 do in these assays?
Pf growth 48h: 0.738µM; Sm TGR inh: inactive; AMA1-RON2 inh: inactive; NS1 function inh: inactive

What do the screens show for `O=C(NCc1cccnc1)C(=O)Nc1ccc2c(c1)OCO2`?
Pf growth 48h: inactive; Pf growth 96h: inconclusive; Sm TGR inh: inactive; AMA1-RON2 inh: inactive

What do the screens show for `CN1CCN(C2=Cc3ccccc3Sc3cc(F)c(Cl)cc32)CC1`?
Pf growth 48h: 5.2µM; Pf growth 96h: inconclusive; Sm TGR inh: inactive; AMA1-RON2 inh: inactive; NS1 function inh: inactive

How did CCC1C/C(=C\c2cc(OC)c(OC)cc2OC)C(=O)/C(=C/c2cc(OC)c(OC)cc2OC)C1 (stereo unspecified) do in these assays?
Pf growth 48h: 5.22µM; Pf growth 96h: inconclusive; Sm TGR inh: inactive; AMA1-RON2 inh: 22.4µM; NS1 function inh: inactive

How did Cc1ccc(CNC(=O)C2CCCCN2S(=O)(=O)c2ccc(F)cc2)cc1 (stereo unspecified) do in these assays?
Sm TGR inh: inactive

Results for O=C(NC(=S)Nc1ccc(CN2CCOCC2)cc1)c1cccc([N+](=O)[O-])c1 ?
Pf growth 48h: inactive; Pf growth 96h: inactive; Sm TGR inh: 89.1µM; AMA1-RON2 inh: inactive; NS1 function inh: inactive

How did N#CC1=C(SCC(=O)NCc2ccccc2)NC(=O)CC1c1ccco1 (stereo unspecified) do in these assays?
Pf growth 48h: inactive; Pf growth 96h: inactive; Sm TGR inh: 40µM; AMA1-RON2 inh: inactive; NS1 function inh: inactive

How did COc1ccccc1-c1cc(C(F)(F)F)c(C#N)c(=O)[nH]1 do in these assays?
Pf growth 48h: inactive; Pf growth 96h: inactive[1.15 µM]; Sm TGR inh: inactive; AMA1-RON2 inh: inactive; NS1 function inh: inactive

Results for O=c1cc(CN2CCN(S(=O)(=O)c3ccc4c(c3)OCCO4)CC2)c2ccc(O)cc2o1 ?
Pf growth 48h: inconclusive; Sm TGR inh: inactive; AMA1-RON2 inh: inactive; NS1 function inh: inactive

How did Cc1ccc(NC(=S)NCCCN2CCOCC2)cc1C do in these assays?
Pf growth 48h: inactive; Pf growth 96h: inactive; Sm TGR inh: inconclusive; AMA1-RON2 inh: inactive; NS1 function inh: inactive

How did COCCn1c(SCC(=O)Nc2cccc(C(=O)OC)c2)nc2ccccc2c1=O do in these assays?
Pf growth 48h: 13µM; Pf growth 96h: inactive; Sm TGR inh: inactive; AMA1-RON2 inh: inactive; NS1 function inh: inactive

How did CCCCCc1cc(=O)oc2c(C(CCN3CCCCC3)c3ccc(OC)cc3)c(OC)cc(OC)c12 (stereo unspecified) do in these assays?
Pf growth 48h: 3.3µM; Pf growth 96h: 2.6µM; Sm TGR inh: inactive; AMA1-RON2 inh: inactive; NS1 function inh: inactive

How did Cc1cc(Nc2ccc(Br)cc2)n2nc(-c3ccccc3C)nc2n1 do in these assays?
Sm TGR inh: inactive

Results for CCOC(=O)CN1C(=O)/C(=C2\SC(=S)N(NC(=O)c3cccnc3)C2=O)c2ccccc21 ?
Pf growth 48h: inactive; Pf growth 96h: inactive; Sm TGR inh: inconclusive; AMA1-RON2 inh: inactive; NS1 function inh: inactive

How did CC(=O)n1cc([C@H]2C=C(C(=O)N3CCN(Cc4ccc5c(c4)OCO5)CC3)O[C@@H](OCCCCO)C2)c2ccccc21 do in these assays?
Pf growth 48h: 0.928µM; Pf growth 96h: inconclusive; Sm TGR inh: inconclusive; AMA1-RON2 inh: inactive; NS1 function inh: inactive

Results for N#Cc1ccccc1NC(=O)C(=O)NCC(c1ccc2c(c1)OCO2)N1CCN(c2ccccc2)CC1 (stereo unspecified) ?
Sm TGR inh: inactive

How did COc1ccc(-c2cn[nH]c2-c2ccc(OCc3ccc([N+](=O)[O-])cc3)cc2O)cc1 do in these assays?
Pf growth 48h: 13µM; Pf growth 96h: inconclusive; Sm TGR inh: inactive; AMA1-RON2 inh: inactive; NS1 function inh: inactive

Results for Cc1ccc(SC(=O)c2c([N+](=O)[O-])c(C)nn2C)cc1 ?
Pf growth 48h: inactive; Pf growth 96h: inactive; Sm TGR inh: 5.6µM; AMA1-RON2 inh: inactive; NS1 function inh: inactive

What do the screens show for `CCOC(=O)c1cn(Cc2c(C)c(C)c(C)c(C)c2C)nn1`?
Pf growth 48h: inactive; Pf growth 96h: inconclusive; Sm TGR inh: inactive; AMA1-RON2 inh: inactive; NS1 function inh: inactive

What do the screens show for `COc1ccccc1C1c2ccc3ccccc3c2Oc2ncn(CCCO)c(=N)c21` (stereo unspecified)?
Pf growth 48h: 7.38µM; Pf growth 96h: 2.62µM; Sm TGR inh: inactive; AMA1-RON2 inh: inactive; NS1 function inh: inactive

Results for O=C(Nc1ccccc1N1CCOCC1)c1cccc([N+](=O)[O-])c1 ?
Pf growth 48h: inactive; Pf growth 96h: inconclusive; Sm TGR inh: inactive; AMA1-RON2 inh: inactive; NS1 function inh: inactive

How did COc1ccc(C(C(=O)NCc2ccccc2)N(C(=O)c2snc(C(N)=O)c2N)C2CCCC2)cc1O (stereo unspecified) do in these assays?
Pf growth 48h: inactive; Pf growth 96h: inconclusive; Sm TGR inh: inactive; AMA1-RON2 inh: inactive; NS1 function inh: inactive

How did COc1cc([N+](=O)[O-])ccc1NC(=O)CCCOc1cccc(C)c1C do in these assays?
Pf growth 48h: inactive; Pf growth 96h: 2.9µM; Sm TGR inh: inactive; AMA1-RON2 inh: inactive; NS1 function inh: inactive

What do the screens show for `O=C(Nc1cccnc1)c1ccc([N+](=O)[O-])o1`?
Pf growth 48h: inconclusive; Pf growth 96h: inactive; Sm TGR inh: inconclusive; AMA1-RON2 inh: inactive; NS1 function inh: inactive

Results for CC(=O)c1ccc(N2CCN(C(=O)CCCn3c(=O)[nH]c4ccc(Br)cc4c3=O)CC2)cc1 ?
Pf growth 48h: 10µM; Pf growth 96h: inconclusive; Sm TGR inh: inactive; AMA1-RON2 inh: inactive

How did C[C@@]12C(=O)N(Cc3ccccc3)CC(=O)N1[C@H]1c3cc(Cl)ccc3OC[C@@H]1[C@@H]2c1ccccc1 do in these assays?
Pf growth 48h: 9.3µM; Pf growth 96h: inconclusive; Sm TGR inh: inactive; AMA1-RON2 inh: inactive
